What all share (assay): NCI-60 one-dose screen, 48 h (100 = growth as untreated, 0 = no growth, -100 = all killed)
Common to all, as to conditions: 10 µM unless noted

Experiment [1] has as its system SK-MEL-2 melanoma.
Experiment [2] relates to EKVX NSCLC.
Experiment [3] concerns SN12C renal.
Experiment [4] has as its system UO-31 renal.
Experiment [5] has as its system TK-10 renal.
In experiment [6] the test system is ACHN renal.
The test system of experiment [7] is CAKI-1 renal.
Experiment [8] deals with A498 renal.
In experiment [9] the test system is CCRF-CEM leukemia.
Experiment [10] has as its system MOLT-4 leukemia.
Experiment [11] concerns SR leukemia.
For experiment [12], the system named is RPMI-8226 leukemia.
For experiment [13], the system named is OVCAR-8 ovarian.
Experiment [14] relates to OVCAR-5 ovarian.
Experiment [15] concerns OVCAR-4 ovarian.
The subject of experiment [16] is SK-OV-3 ovarian.
The test system of experiment [17] is IGROV1 ovarian.
Experiment [18] relates to OVCAR-3 ovarian.
Experiment [19] relates to HS 578T breast.
Experiment [20] deals with NCI/ADR-RES ovarian.

The panel holds about 83,000 compounds, 20% with a hit somewhere; the sample as a whole holds those more often.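 Testing used 96-well plates and a 48-hour single-concentration exposure. Example: -40 means 40% of the starting cells died.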 A number with no mark means an inactive call. Active and inactive are the calls of the source. The calls were made as follows: active = growth percent below 10; inactive = the rest.

Consider `CCOC(=O)c1ccc(NC(=O)c2nc(-c3cc(OC)c(OC)c(OC)c3)n(-c3ccc(Cl)cc3)n2)cc1`, for which the growth in experiment [1] was 85.9%; in experiment [2], 94%; in experiment [3], 85.2%; in experiment [4], 58.8%; in experiment [5], 93.3%; in experiment [6], 94.1%. Also, the growth in experiment [7] is 80.7%; in [8] it was 86%; in [9], 90%; in [10], 81.8%; in [11], 92.7%; in experiment [12], 82.1%. In addition, the growth is 91.5% in experiment [13]; 101% in experiment [14]; 95.4% in experiment [15]; 94.3% in [16]; 88.9% in experiment [17]; 99.7% in experiment [18]. Moreover, the values for the growth in [19] and in experiment [20] were 74.5% and 90.8%, respectively.

With `COc1c(B(O)O)cccc1-c1nc2c(F)cc3[nH]ncc3c2c2c1CCCC2`, the growth is -6.26% (active) in [1]; 7.37% (active) in experiment [2]; 15.8% in experiment [3]; -1.82% (active) in [4]; 16.2% in experiment [5]; 0.144% (active) in experiment [6]. In addition, the growth is -28% (active) in [7]; -64.6% (active) in experiment [8]; 13.9% in experiment [9]; 7.73% (active) in experiment [10]; 1.26% (active) in experiment [11]; -11.7% (active) in experiment [12]. The growth in experiment [13] was 15.1%; in [14], 7.97% (active); in experiment [15], 6.02% (active); in experiment [16], 18.2%; in experiment [17] it was 7.11% (active); in experiment [18] it was -0.0178% (active). Moreover, the results for the growth in experiment [19] and in experiment [20] were 5.7% (active) and 17.7%, respectively.

Turning to `CS(=O)(=O)Nc1cc(-c2ccc3ncnc(Nc4ccc5c(cnn5Cc5ccc(F)cc5)c4)c3c2)cnc1Cl`, the growth was 3.86% (active) in experiment [1]; 62.5% in experiment [2]; 35.6% in experiment [3]; 46.5% in experiment [4]; 38.3% in [5]; 70.6% in experiment [6]. Besides, the growth in experiment [7] is 25.7%; in [8] it was -23.2% (active); in experiment [9], 31.2%; in experiment [10], 21.2%; in experiment [11] it was 34%; in experiment [12] it was 9.43% (active). For the same compound, the growth was 67.9% in experiment [13]; 44.7% in experiment [14]; 71% in [15]; 47.5% in experiment [16]; -15.7% (active) in experiment [17]; 9.71% (active) in experiment [18]. The growth in experiment [19] is -9.56% (active); in experiment [20] it was 90%.

Regarding `CCCCC1=C(P(=O)(O)O)N[C@H](C(=O)O)CS1`, the growth in [1] is 103%; in [2], 90.5%; in experiment [3] it was 88.2%; in [4], 73.5%; in experiment [5] it was 94.8%; in experiment [6], 97.9%. Also, the growth in experiment [7] was 94.1%; in experiment [8] it was 100%; in experiment [9] it was 96.8%; in [10], 102%; in experiment [11], 96.4%; in [12] it was 99.7%. The growth was 95.5% in [13]; 94.4% in experiment [14]; 91.3% in [15]; 80.7% in experiment [16]; 94.3% in experiment [17]; 106% in experiment [18]. The growth is 109% in experiment [19] and 108% in experiment [20].

Turning to `O=c1c2ccccc2n2cnc3ccc(Cl)c1c32`, the growth in experiment [1] is 96.5%; in experiment [2], 62.7%; in [3], 76.1%; in [4], 44.8%; in experiment [5] it was 49.2%; in [6] it was 50.5%. Besides, the growth in experiment [7] is 43.1%; in [8] it was 54.1%; in experiment [9], 95.7%; in [10], 89%; in [11] it was 44.9%; in [12], 98.6%. For the same compound, the growth was 78.1% in experiment [13]; 81.6% in experiment [14]; 82.6% in [15]; 69.8% in experiment [16]; 55.5% in experiment [17]; 85.2% in experiment [18]. For the same compound, the growth was 84.8% in experiment [19] and 86.7% in [20].

As to `C=CC(=O)N1CCN(c2cccc(Oc3nccc(Nc4nnc(-c5ccc(Br)cc5)s4)n3)c2)CC1`, the growth in [1] was 54.7%; in experiment [2], 93.9%; in [3], 78.7%; in [4], 66.7%; in [5], 111%; in experiment [6], 72.9%. Further, the growth was 38.9% in experiment [7]; 79.7% in experiment [8]; 69.5% in experiment [9]; 70.6% in experiment [10]; 29.9% in experiment [11]; 50.4% in [12]. Further, the growth in experiment [13] was 66%; in experiment [14], 89.9%; in experiment [15], 88.9%; in experiment [16] it was 80.2%; in experiment [17] it was 55.9%; in experiment [18], 19.2%. In addition, the growth is 67.5% in experiment [19] and 48.4% in experiment [20].

For `O=c1[nH]c(-c2ccccc2)nc2sc3cc(O)ccc3c12`, the growth in experiment [1] is 103%; in experiment [2] it was 66.4%; in experiment [3], 89.1%; in experiment [4], 55.9%; in experiment [5] it was 99.9%; in experiment [6], 76.2%. The growth in experiment [7] was 68.9%; in experiment [8], 79.3%; in experiment [9], 73.1%; in [10], 66.9%; in experiment [11] it was 54.2%; in experiment [12] it was 82.3%. Moreover, the growth is 100% in [13]; 115% in experiment [14]; 80% in [15]; 97.9% in experiment [16]; 74.1% in experiment [17]; 93.4% in [18]. Further, the growth in experiment [19] was 89%; in [20], 95.5%.

The values above are taken from PubChem BioAssay (NCI).
